# From PubChem BioAssay (NCATS)
# Results filed as inconclusive are left out. A number with no mark means an inactive call. Calls follow the shape of the dose curve; as a rule, active = well fitted curve in the direction sought with a large enough effect; inconclusive = small, poorly fitted or top-dose-only effect, or another doubt; inactive = no such curve, though single readings can be large or run the other way.
# Biological target: Metallo-beta-lactamase type 2 (Klebsiella pneumoniae) (UniProt C7C422)
# Assay: qHTS to identify inhibitors of the New Delhi Metallo-beta-lactamase (NDM): assay validation screen against the NCATS LOPAC Collection (AID 1794843)
# Details: NDM-1 enzyme, nitrocefin hydrolysis, absorbance 485 nm; series mostly up to 38.4 µM; activity change, negative = inhibition: at the top concentration
# Outline: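 Absorbance at 485 nm from nitrocefin turnover (50 uM solution added), read at plateau, gives the read-out. Compounds in DMSO were incubated first with 2 nM final NDM-1 in pH 7.0 HEPES buffer containing 1 uM ZnSO4 and 0.01% Tween20.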
# % is scaled to controls: 0 for no effect and ±100 for the full control effect.
# Chain of Metallo-beta-lactamase type 2 (Klebsiella pneumoniae) (C7C422 whole entry, looked up): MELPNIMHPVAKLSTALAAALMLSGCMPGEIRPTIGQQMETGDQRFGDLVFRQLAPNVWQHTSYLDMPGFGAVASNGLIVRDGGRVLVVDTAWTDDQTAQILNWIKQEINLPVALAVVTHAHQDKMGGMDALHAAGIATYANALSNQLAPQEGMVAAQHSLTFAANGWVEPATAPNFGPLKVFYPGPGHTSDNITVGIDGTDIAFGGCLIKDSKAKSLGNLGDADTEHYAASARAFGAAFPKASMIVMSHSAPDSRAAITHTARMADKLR
row,SMILES,"activity change, negative = inhibition [%]"
1,CCn1c(=O)[nH]c2cc(Cl)c(Cl)cc21,12.9
2,CC(=O)O[C@H]1CC2(C)[C@@H](C[C@@H](O)[C@H]3[C@@]4(C)CC[C@@H](O)[C@@H](C)[C@@H]4CC[C@@]32C)C1=C(CCC=C(C)C)C(=O)O (stereo partly specified),3.99
3,CCCn1c(=O)c2c(ncn2C)n(CCC)c1=O,6.2
4,CC(C)NCC(O)COc1ccc(CC(N)=O)cc1 (stereo unspecified),-2.1
5,Oc1ccc(Cn2cc[nH]c2=S)cc1,-6.07
6,COC(=O)C(C)(N)Cc1ccc(O)cc1 (stereo unspecified),-4.22
7,CC(C)NC[C@H](O)COc1ccc(CC(N)=O)cc1,-1.01
8,CN(CC[C@@H](Oc1ccc(C(F)(F)F)cc1)c1ccccc1)CC(=O)O,-5.62
9,CN(C)S(=O)(=O)c1ccc2c(c1)/C(=C/c1cc3c([nH]1)CCCC3)C(=O)N2,-4.54
10,CN1C2CCC1CC(OC(c1ccccc1)c1ccccc1)C2 (stereo unspecified),-1.78
11,CNc1cc(NS(=O)(=O)c2ccc(N)cc2)nc(NC)n1,18.4
12,Cc1cc(Cn2cnc3c2C[C@@H](C(=O)O)N(C(=O)C(c2ccccc2)c2ccccc2)C3)ccc1N,-1.34
13,CCCCCCCC/C=C\CCCCCCCC(=O)NCCc1ccc(O)c(O)c1,-3.27
14,C=C(C)C1CC=C(C(=O)O)CC1 (stereo unspecified),-0.623
15,N[C@@H](Cc1ccc(O)c(I)c1)C(=O)O,-3.81
16,Cc1ccc([N+](=O)[O-])cc1S(=O)(=O)N(C)C,-1.74
17,Cc1ccc2c(c1)C(N1CCN(C)CC1)=Nc1cccnc1N2,0.78
18,CC(C)(C)c1ccc(/C=C/C(=O)Nc2ccc3c(c2)OCCO3)cc1,2.24

row,SMILES,"activity change, negative = inhibition [%]"
1,NCCCNCCCCNCCCN,-0.297
2,CC(C)(C)c1cc(/C=C(\C#N)C(N)=S)cc(C(C)(C)C)c1O,1.73
3,CC(N)(C(=O)O)c1ccc(C(=O)O)cc1 (stereo unspecified),-9.9
4,CCCC(=O)NCCc1c2n(c3ccc(OC)cc13)CCCc1ccccc1-2,-3.08
5,CCCCCCCCCCCCCCCCCCOC[C@H](COP(=O)([O-])OCC[N+](C)(C)C)OC,4.32
6,COC1(C2=NCCN2)COc2ccccc2O1 (stereo unspecified),-3.15
7,O=C(O)CCC(=O)N1CCCC1C(=O)O (stereo unspecified),-7.72
8,O=C(O)C1=CCCNC1,5.67
9,C=CCn1c(=O)c2c(nc(-c3ccc(S(=O)(=O)O)cc3)n2C)n(C)c1=O,-7.73
10,COc1ccc2c(c1)c(CC(=O)O)c(C)n2Cc1ccc(Cl)cc1,-0.273
11,C[C@]12C=CC(=O)C=C1CC[C@@H]1C2=CC[C@]2(C)[C@@H](C(=O)CN3CCN(c4cc(N5CCCC5)nc(N5CCCC5)n4)CC3)CC[C@@H]12,4.75
12,O=C(O)C1CCCNC1 (stereo unspecified),-5.94
13,O=c1ccn([C@@H]2O[C@H](COP(=O)(O)OP(=O)(O)O)[C@@H](O)[C@H]2O)c(=O)[nH]1,-8.38
14,CC#CCOC(=O)c1c(C)nc2sc3c(c2c1N)CCC(O)C3 (stereo unspecified),1.04
15,C[C@@H](NCCc1ccc(O)cc1)[C@@H](O)c1ccc(O)cc1,-10.9
16,c1ccc2c(c1)CCC[C@H]2Nc1nc2ccccc2[nH]1,-1.13
17,CNCCNS(=O)(=O)c1cccc2cnccc12,-10.2
18,CC[C@H](NC(=O)c1c(C)c(-c2ccccc2)nc2ccccc12)c1ccccc1,6.52
